The source of these data is the supplement of paper PMC6805474.

Experiment [1] concerns Schistosoma mansoni schistosomula (LE). Briefly: XTT viability relative to DMSO control; higher = more viable (less active). Particulars: 72 h; 10 µM. Here is the method: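 XTT/PMS was then added for a further 24 h (72 h total) and A450 was read. % viability = (sample - heat-killed control)/(DMSO control - heat-killed control) x 100, from duplicate wells in two independent experiments.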
On the technique in general: Formazan colour is commonly taken as a measure of viable cells.

Experiment [2] has as its system Schistosoma mansoni schistosomula (NMRI). Briefly: phenotypic severity score (0-4); higher = more antischistosomal effect, active = 2 or more. Particulars: 10 µM.
In experiment [3] the test system is Schistosoma mansoni schistosomula (Liberian). Briefly: drug effect (1 - score/DMSO control score) (fraction); higher = more antischistosomal effect, active = 0.5 or more; extreme values may be limits of the assay. As to conditions: 10 µM. Summed up:
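Liberian-strain Schistosoma mansoni schistosomula, mechanically transformed from cercariae and pre-incubated at least 12 h, were exposed in duplicate (50 per well, flat-bottom 96-well plates) to 10 µM compound in Medium 199 with 5% FCS at 37 °C, 5% CO2, with 0.1% DMSO control wells. Wells were scored visually (10×) at 24, 48 and 72 h on a quarter-point scale from 3 (normal) to 0 (dead). Drug effect was derived from the mean test-well score relative to the mean DMSO-control score. Negative values were set to zero, and plates were valid only if control wells averaged at least 2.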
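Wherever phenotypic severity score (0-4) is given: visual microscopic scoring of shape, motility and density changes versus 0.5% DMSO solvent controls, one point per descriptor, degeneracy or death scored 4, mean of duplicate wells.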

Turning to `CN1CCCC1CCO[C@](C)(c1ccccc1)c1ccc(Cl)cc1` (stereo partly drawn), the XTT viability in experiment [1] amounted to 46.6%. Also, the phenotypic severity score in experiment [2] (24 h) was 2 (active); in experiment [2] (48 h), 4 (active); in experiment [2] (72 h) it was 4 (active). For the same molecule, the drug effect in experiment [3] (24 h) was 0.9 (active); in experiment [3] (48 h) it was 1 (active); in experiment [3] (72 h), 1 (active).

With `Cc1nc(-c2ccccn2)nc(N2CCC(Cc3ccccc3)C2)c1Cl` (stereo not drawn), the XTT viability in experiment [1] was -3.46%. Also, the phenotypic severity score in experiment [2] (24 h), in experiment [2] (48 h) and in experiment [2] (72 h) was 0 (inactive) throughout. For the same molecule, the drug effect in experiment [3] (24 h) was 0.15 (inactive); in experiment [3] (48 h), 0.1 (inactive); in experiment [3] (72 h), 0.333 (inactive).

For `O=C(Nc1cccc(-c2ccc(NCCCN3CCCC3)nc2)c1)c1ccccc1`, the XTT viability in experiment [1] was 67.8%. Also, the phenotypic severity score is 1 (inactive) in experiment [2] (24 h), 2 (active) in experiment [2] (48 h) and 4 (active) in experiment [2] (72 h). In addition, the drug effect is 0.2 (inactive) in experiment [3] (24 h), 0.459 (inactive) in experiment [3] (48 h) and 0.515 (active) in experiment [3] (72 h).

On to `COc1cc(CN2CCC3(C=Cc4ccccc43)CC2)cc2c1OCO2`, for which the XTT viability in experiment [1] was determined as 73.9%. For the same molecule, the phenotypic severity score in experiment [2] (24 h) is 1 (inactive); in experiment [2] (48 h), 1 (inactive); in experiment [2] (72 h) it was 0 (inactive). Also, the drug effect was 0.1 (inactive) in experiment [3] (24 h), 0.135 (inactive) in experiment [3] (48 h) and 0.273 (inactive) in experiment [3] (72 h).

Consider `O=C(CN1CCOCC1)Nc1ccc2ncnc(Nc3ccc(OCc4cccc(F)c4)c(Cl)c3)c2c1`, for which the XTT viability in experiment [1] was determined as 125%. The phenotypic severity score in experiment [2] (24 h), in experiment [2] (48 h) and in experiment [2] (72 h) was 0 (inactive) each time. The drug effect in experiment [3] (24 h) was 0.3 (inactive); in experiment [3] (48 h) it was 0.25 (inactive); in experiment [3] (72 h), 0.222 (inactive).

For `NC(=O)c1cc(Br)ccc1OCCOc1ccccc1`, the XTT viability in experiment [1] worked out at 110%. For the same molecule, the values for the phenotypic severity score in experiment [2] (24 h), in experiment [2] (48 h) and in experiment [2] (72 h) were 1 (inactive), 1 (inactive) and 2 (active), respectively. The drug effect in experiment [3] (24 h), in experiment [3] (48 h) and in experiment [3] (72 h) was < 0 (inactive) each time.

With `c1ccc(Oc2ccc(-c3cc(CN4CCOCC4)[nH]n3)cc2)cc1`, the XTT viability in experiment [1] came out at 85.9%. Besides, the phenotypic severity score in experiment [2] (24 h), in experiment [2] (48 h) and in experiment [2] (72 h) was 0 (inactive) in each case. In addition, the drug effect in experiment [3] (24 h) is 0.0455 (inactive); in experiment [3] (48 h) it was 0.05 (inactive); in experiment [3] (72 h), 0.158 (inactive).

On to `NCCC(O)C(=O)N[C@@H]1C[C@H](N)[C@@H](OC2O[C@H](CN)[C@@H](O)[C@H](O)[C@H]2O)[C@H](O)C1OC1O[C@H](CO)[C@@H](O)[C@H](N)[C@H]1O` (stereo partly drawn), for which, in experiment [1], the XTT viability came to 93.8%. The phenotypic severity score in experiment [2] (24 h), in experiment [2] (48 h) and in experiment [2] (72 h) was 0 (inactive) in each case. Besides, the drug effect in experiment [3] (24 h) is < 0 (inactive); in experiment [3] (48 h), 0.0625 (inactive); in experiment [3] (72 h) it was < 0 (inactive).

As for `CS(=O)(=O)c1ccccc1C(=O)N(Cc1ccccc1)c1ccccc1`, the XTT viability in experiment [1] was 106%. Besides, the phenotypic severity score in experiment [2] (24 h) is 0 (inactive); in experiment [2] (48 h) it was 1 (inactive); in experiment [2] (72 h) it was 0 (inactive). The drug effect in experiment [3] (24 h) was 0.182 (inactive); in experiment [3] (48 h), 0.4 (inactive); in experiment [3] (72 h) it was 0.4 (inactive).

In the case of `CN1CCN(S(=O)(=O)c2ccc(-c3ccc4c(Nc5ccc6nn[nH]c6c5)ccnc4c3)cc2)CC1`, the XTT viability in experiment [1] was 152%. The phenotypic severity score in experiment [2] (24 h), in experiment [2] (48 h) and in experiment [2] (72 h) was 0 (inactive) each time. The values for the drug effect in experiment [3] (24 h), in experiment [3] (48 h) and in experiment [3] (72 h) were 0.1 (inactive), 0.135 (inactive) and 0.0909 (inactive), respectively.

For the molecule `COc1ccc(-c2cnc3ccc(NCc4ccc(S(N)(=O)=O)cc4)nn23)cn1`, the XTT viability in experiment [1] is 125%. Besides, the phenotypic severity score in experiment [2] (24 h), in experiment [2] (48 h) and in experiment [2] (72 h) was 0 (inactive) each time. The drug effect is 0.15 (inactive) in experiment [3] (24 h), 0.222 (inactive) in experiment [3] (48 h) and 0.312 (inactive) in experiment [3] (72 h).

For `Cc1nc2ccccn2c1C(=O)NCc1ccc(Cl)cc1`, in experiment [1], the XTT viability stood at 81%. The phenotypic severity score in experiment [2] (24 h), in experiment [2] (48 h) and in experiment [2] (72 h) was 0 (inactive) in each case. Besides, the drug effect in experiment [3] (24 h) is 0.1 (inactive); in experiment [3] (48 h), 0.189 (inactive); in experiment [3] (72 h) it was 0.333 (inactive).

Turning to `O=C(Nc1ccccc1)c1ccc(-c2cc3ccncc3cc2OC2CCNCC2)s1`, in experiment [1], the XTT viability is -18.1%. For the same molecule, the phenotypic severity score in experiment [2] (24 h), in experiment [2] (48 h) and in experiment [2] (72 h) was 0 (inactive) throughout. In addition, the drug effect in experiment [3] (24 h) is 0.15 (inactive); in experiment [3] (48 h), 0.459 (inactive); in experiment [3] (72 h) it was 0.455 (inactive).

As to `Cc1cc(OCC(=O)NCc2ccccc2)c2cc(Br)ccc2n1`, the XTT viability in experiment [1] is 111%. Besides, the phenotypic severity score in experiment [2] (24 h), in experiment [2] (48 h) and in experiment [2] (72 h) was 0 (inactive) each time. Further, the results for the drug effect in experiment [3] (24 h), in experiment [3] (48 h) and in experiment [3] (72 h) were 0.1 (inactive), 0.0556 (inactive) and 0.0625 (inactive), respectively.

Take `COc1ccc(CCN2CCC(NCc3cccc(N(C)C)c3)CC2)cc1`: in experiment [1], the XTT viability came out at 98.6%. Also, the phenotypic severity score in experiment [2] (24 h), in experiment [2] (48 h) and in experiment [2] (72 h) was 0 (inactive) in each case. The drug effect in experiment [3] (24 h) is < 0 (inactive); in experiment [3] (48 h), 0.027 (inactive); in experiment [3] (72 h), 0.0303 (inactive).

Regarding `N=C(N)c1ccc(-c2cc(-c3ccccc3)on2)cc1`, the XTT viability in experiment [1] amounted to 91.6%. Also, the results for the phenotypic severity score in experiment [2] (24 h), in experiment [2] (48 h) and in experiment [2] (72 h) were 2 (active), 1 (inactive) and 0 (inactive), respectively. In addition, the drug effect in experiment [3] (24 h) was 0.182 (inactive); in experiment [3] (48 h), 0.65 (active); in experiment [3] (72 h), 0.455 (inactive).

In the case of `CC(C)C(C(=O)Nc1ccc(S(=O)(=O)N(C)C)cc1)c1ccc(Cl)cc1` (stereo not drawn), the XTT viability in experiment [1] stood at 29.5%. Besides, the phenotypic severity score is 2 (active) in experiment [2] (24 h), 4 (active) in experiment [2] (48 h) and 4 (active) in experiment [2] (72 h). Besides, the values for the drug effect in experiment [3] (24 h), in experiment [3] (48 h) and in experiment [3] (72 h) were 0.955 (active), 0.85 (active) and 1 (active), respectively.

As to `O=C(Cn1ccnc1[N+](=O)[O-])NCc1ccccc1`, the XTT viability in experiment [1] turned out to be 89.2%. Also, the phenotypic severity score in experiment [2] (24 h), in experiment [2] (48 h) and in experiment [2] (72 h) was 0 (inactive) each time. The drug effect in experiment [3] (24 h) was 0.15 (inactive); in experiment [3] (48 h), 0.243 (inactive); in experiment [3] (72 h), 0.222 (inactive).

Consider `Clc1cccc(CO[C@H]2CCc3ccccc3[C@@H]2n2ccnn2)c1`, for which the XTT viability in experiment [1] was found to be 80.7%. Also, the results for the phenotypic severity score in experiment [2] (24 h), in experiment [2] (48 h) and in experiment [2] (72 h) were 3 (active), 4 (active) and 4 (active), respectively. The drug effect in experiment [3] (24 h) is < 0 (inactive); in experiment [3] (48 h), 0.1 (inactive); in experiment [3] (72 h), 0.158 (inactive).
